Source: PubChem BioAssay (Broad Institute)
Shown are actives, neighbours in structure and some others; about 6.7% of the full set was active somewhere.
Pf Dd2 inh: inhibitors of Plasmodium falciparum Dd2 growth; P. falciparum Dd2 growth, SYBR Green, 72 h; active compounds read low; activity change, % at 10 µM; hit rate 2.3% among 94,000; AID 1159554; in the data active = activity change below about -80%; inconclusive = no clear call, values can overlap the other calls
T cruzi growth-1: T. cruzi proliferation inhibition; T. cruzi beta-gal in NIH3T3, GalScreen luminescence, 90 h; inhibition, % at 8.34 µM; hit rate 5.9% among 77,000; AID 624255;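 active = mean inhibition above about 93%, with at least 55% of replicates each passing it, limit read from the data, passing the limit was not always enough; inconclusive = only one of those two conditions holds; inactive = neither condition holds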
C diff HTS: C. difficile growth inhibition. Clostridium difficile clinical isolate growth, OD600, 24 h; active compounds read low. growth activity, negative = inhibition, % at 16 µg/mL (by protocol). hit rate 0.25% among 86,000. AID 1259249;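 active = mean growth activity at or below -80% and every replicate also at or below -80%; inconclusive = mean at or below -80% but some replicate above -80%; inactive = mean growth activity above -80%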;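 note: 0% = DMSO wells and -100% = levofloxacin 16 µg/mL wells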
T cruzi growth-2: inhibitors of T. cruzi proliferation; shares compounds with T cruzi growth-1; T. cruzi beta-gal in NIH3T3, GalScreen luminescence, 90 h; inhibition, % at 8.35 µM; hit rate 72% among 5,600; AID 651739;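 active = mean replicate inhibition above about 95% and at least 55% of replicates individually reaching it, limit read from the data; inconclusive = only one of the two criteria is met; inactive = neither criterion is met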
T cruzi growth-3: inhibitors of T. cruzi proliferation | shares compounds with T cruzi growth-1 | T. cruzi beta-gal in NIH3T3, GalScreen luminescence, 90 h | inhibition, % at 2.09 µM | hit rate 21% among 5,600 | AID 651740;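 active = mean inhibition above about 95%, with at least 55% of replicates also reaching it, limit read from the data; inconclusive = meets just one of the two conditions; inactive = meets neither condition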;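 note: plate controls were neutral control median for no effect and positive control median for full effect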
NIH3T3 tox: NIH/3T3 (mouse) viability loss; shares compounds with T cruzi growth-1; NIH/3T3 viability, CellTiter-Glo ATP luminescence, 90 h; cytotoxicity (signal decrease), % at 8.35 µM; hit rate 14% among 5,600; AID 651742;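 active = mean signal decrease across replicates above about 35% based on untreated-well scatter, with enough replicates individually passing, limit read from the data; inconclusive = no rule stated though some were filed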;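 note: 0% = median of neutral control wells and 100% = median of positive control wells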
3T3 cytotox 2: cytotoxicity in mouse NIH/3T3 fibroblasts. shares compounds with T cruzi growth-1. NIH/3T3 viability, CellTiter-Glo ATP luminescence, 90 h. inhibition, % at 24.9 µM. hit rate 56% among 5,600. AID 651744;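 active = mean loss of cell viability signal at or above a set limit, and enough replicates individually reaching it; inconclusive = meets only the mean limit or only the replicate share; inactive = meets neither condition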;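 note: 0% = median of neutral control wells and 100% = median of positive control wells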
* marks the source's active call; other numbers are inactive results; u = inconclusive; x = not tested or not shown.

SMILES | Pf Dd2 inh | T cruzi growth-1 | C diff HTS | T cruzi growth-2 | T cruzi growth-3 | NIH3T3 tox | 3T3 cytotox 2
CS(=O)(=O)N1[C@H](C#N)[C@@H](c2ccc(C#CC3CC3)cc2)[C@@H]1CO | -23.5 | 106.6* | -3.3 | 100.2* | 45.7 | 12.5 | -1.3
C[C@H](CO)N1C[C@H](C)[C@H](CN(C)Cc2ccccc2)Oc2cc(Br)ccc2S1(=O)=O | -34.4 | 89.5 | 6.1 | x | x | x | x
COc1ccc(S(=O)(=O)N(C)C[C@@H]2OCCCC[C@@H](C)Oc3ccc(NS(=O)(=O)c4ccc(F)cc4)cc3C(=O)N([C@@H](C)CO)C[C@H]2C)cc1 | -1.7 | 100.9* | 7.1 | 103.1* | 64.6 | -31.4 | -6.0
CC(C)NC(=O)N1[C@H](CO)[C@@H](c2ccc(C#CC3CCCCC3)cc2)[C@@H]1C#N | -49.3 | 98.6* | -4.3 | 93.8 | 105.5* | -19.7 | 104.9*
CC(C)NC(=O)N1CCCCN2[C@H](CO)[C@@H](c3ccc(C#Cc4ccccc4F)cc3)[C@@H]2C1 | -25.2 | 102.2* | -1.3 | 108.2* | 84.5 | 15.7 | 104.8*
C[C@H]1CN([C@@H](C)CO)C(=O)c2cccc(NC(=O)Nc3ccc(F)cc3)c2O[C@H]1CN(C)Cc1ccc(C(=O)Nc2ccccc2N)cc1 | -70.9 | x | 13.2 | x | x | x | x
COc1ccc(C#Cc2cnc3c(c2)C(=O)N([C@@H](C)CO)C[C@@H](C)[C@H](CN(C)C(=O)Nc2cccc(OC)c2)O3)cc1 | -1.3 | u | -9.0 | 109.7* | 88.8 | 1.8 | 8.9
N#C[C@H]1[C@@H](c2ccc(C#CC3(O)CCCC3)cc2)[C@H](CO)N1C(=O)C1CC1 | -27.8 | 99.7* | 13.8 | 104.0* | 94.5 | 8.1 | 56.0*
CCC(=O)Nc1ccc2c(c1)OC[C@H](C)N(C(=O)CC1CC1)C[C@@H](C)[C@@H](OC)CN(C)C2=O | -22.3 | 34.8 | -0.6 | x | x | x | x
O=C(Nc1ccc2c(c1)[C@@H]1C[C@@H](CC(=O)N3CCc4ccccc4C3)O[C@H](CO)[C@@H]1O2)C1CCC1 | -4.9 | 22.3 | -0.7 | x | x | x | x
COc1ccc(NC(=O)Nc2ccc3c(c2)CC(=O)N([C@@H](C)CO)C[C@H](C)[C@@H](CN(C)S(=O)(=O)c2ccc(OC)cc2)O3)cc1 | 17.7 | 32.2 | -10.8 | x | x | x | x
C[C@@H]1CN([C@H](C)CO)C(=O)c2cc(NC(=O)Cc3ccccc3)ccc2O[C@@H]1CN(C)Cc1ccc(C(F)(F)F)cc1 | 9.1 | 33.9 | -0.4 | x | x | x | x
Cc1ccc(-c2ccc3c(c2)O[C@@H](CN(C)Cc2ccncc2)[C@H](C)CN([C@H](C)CO)S3(=O)=O)cc1 | -83.9* | 123.0* | -26.8 | 87.8 | 99.6* | 97.8* | 105.6*
CO[C@@H](CN(C)S(=O)(=O)c1cccc(Cl)c1)[C@H](C)CN([C@@H](C)CO)S(=O)(=O)c1cccc(Cl)c1 | -12.6 | 109.7* | x | 93.0 | 38.5 | 48.8* | 71.7*
CC(C)NC(=O)N(C)C[C@@H]1Oc2cc(C#Cc3ccccn3)ccc2S(=O)(=O)N([C@@H](C)CO)C[C@@H]1C | -64.1 | u | 4.6 | 30.1 | 16.1 | -17.1 | -4.0
CO[C@@H]1CN(C)C(=O)c2ccc(NC(C)=O)cc2OC[C@@H](C)N(C(=O)CN2CCOCC2)C[C@H]1C | 36.9 | -64.4 | 0.5 | x | x | x | x
COc1ccc(S(=O)(=O)N(C)C[C@@H]2Oc3cc(-c4ccccc4OC)ccc3S(=O)(=O)N([C@H](C)CO)C[C@H]2C)cc1 | -87.3* | 127.0* | 1.5 | 102.2* | 51.2 | 5.8 | 57.9*
CN1c2ccc(-c3cccc(F)c3)cc2[C@@H]2[C@@H](CCN2C(=O)Cc2ccccc2)[C@H]1CO | 17.5 | 19.0 | 7.3 | x | x | x | x
C[C@H]1CN([C@@H](C)CO)S(=O)(=O)c2ccc(Br)cc2O[C@H]1CN(C)Cc1cccnc1 | -2.4 | x | -0.8 | x | x | x | x
C[C@@H]1CN([C@H](C)CO)C(=O)c2cc(-c3cncnc3)cnc2O[C@@H]1CN(C)C(=O)Nc1ccc2c(c1)OCO2 | 23.1 | -1.4 | -2.1 | x | x | x | x
C[C@@H]1CN([C@@H](C)CO)C(=O)c2cc(NC(=O)CCCCCC(=O)Nc3ccccc3N)ccc2O[C@H]1CN(C)S(=O)(=O)c1ccccc1 | 1.6 | x | -10.4 | x | x | x | x
COc1ccc(NC(=O)N(C)C[C@@H]2Oc3c(NC(=O)C4CCOCC4)cccc3C(=O)N([C@H](C)CO)C[C@H]2C)cc1 | 17.4 | 57.4 | 3.2 | x | x | x | x
C[C@@H]1CN([C@H](C)CO)C(=O)c2cccc(NC(=O)c3ccc(-c4nccs4)cc3)c2O[C@@H]1CN(C)C(=O)Nc1ccc(F)cc1 | -47.1 | 55.1 | -5.0 | x | x | x | x
O=C(C1CCCC1)N1CCCCN2[C@H](CO)[C@@H](c3ccc(-c4cccc(F)c4)cc3)[C@H]2C1 | 3.4 | 111.0* | 7.4 | 104.4* | 16.6 | -0.6 | 103.9*
CCCNC[C@@H]1[C@@H](c2ccc(C3=CCCCC3)cc2)[C@@H](CO)N1C(=O)C1CCC1 | -72.9 | x | 8.9 | x | x | x | x
SMILES | Pf Dd2 inh | T cruzi growth-1 | C diff HTS | T cruzi growth-2 | T cruzi growth-3 | NIH3T3 tox | 3T3 cytotox 2
C[C@H]1CN([C@@H](C)CO)S(=O)(=O)c2ccc(C#CC3CCCCC3)cc2O[C@@H]1CN(C)Cc1cccnc1 | -62.5 | 80.8 | x | x | x | x | x
COc1ccccc1S(=O)(=O)N1CC[C@H]2[C@H](CO)Nc3ccc(-c4ccc(F)cc4)cc3[C@H]21 | -37.8 | 16.6 | 2.9 | x | x | x | x
Cc1ccc(S(=O)(=O)N(C)C[C@H]2OCCCC[C@H](C)Oc3ccc(N(C)C)cc3C(=O)N([C@H](C)CO)C[C@H]2C)cc1 | -19.4 | 76.1 | 3.0 | x | x | x | x
COc1ccc(NC(=O)Nc2cccc3c2O[C@@H](CN(C)Cc2ccc(C(=O)Nc4ccccc4N)cc2)[C@@H](C)CN([C@H](C)CO)C3=O)cc1 | -65.7 | x | 3.2 | x | x | x | x
N#Cc1cccc(-c2ccc(C3[C@@H]4CN(C(=O)Nc5ccccc5)C[C@H]3N4)cc2)c1 (some centres undefined) | -30.7 | x | 38.5 | x | x | x | x
CS(=O)(=O)N1[C@H](C#N)[C@H](c2ccc(C#CC3CCCC3)cc2)[C@@H]1CO | -24.3 | 99.1* | -4.1 | 102.9* | 89.4 | 19.6 | 34.6*
O=C(CN1CCOCC1)N1CCCCN2[C@H](CO)[C@H](c3ccc(/C=C/c4ccccc4)cc3)[C@H]2C1 | -70.5 | 99.9* | -4.8 | 96.6* | 62.3 | 24.5 | 105.1*
C[C@@H]1CN([C@H](C)CO)S(=O)(=O)c2ccc(C3=CCCCC3)cc2O[C@H]1CN(C)Cc1cccnc1 | -66.1 | x | -3.9 | x | x | x | x
CN1c2ccc(-c3ccccc3F)cc2[C@@H]2[C@@H](CCN2C(=O)Nc2ccc(F)cc2)[C@@H]1CO | 0.8 | 107.0* | -10.2 | 103.6* | 101.4* | 13.8 | 43.4*
O=C(NCC[C@H]1CC[C@H](NC(=O)C2CCC2)[C@@H](CO)O1)c1cnccn1 | 4.9 | 52.0 | x | x | x | x | x
COc1cccc(CNC(=O)C[C@H]2C=C[C@H](NC(=O)C3CCOCC3)[C@H](CO)O2)c1 | 1.1 | 17.0 | 7.0 | x | x | x | x
O=C(CCN1CCCCC1)NCC[C@@H]1CC[C@H](NS(=O)(=O)c2cccc(F)c2)[C@H](CO)O1 | 4.0 | -44.8 | -4.5 | x | x | x | x
